This is a sample that favours compounds with a hit; in the whole collection about 17% have one here.
DT40 TDP1 CPT: DT40-hTDP1 cell growth loss with CPT; 420,000 compounds, 12% hits; AID 686979; chicken DT40 Tdp1-/-;hTDP1 cells + 20 nM CPT, ATP luminescence, 48 h; Potency, µM (top dose mostly 46.2 µM), hits mostly inhibitors; also: nearly all actives have a fitted effect of over 55% in size
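Cell growth measured by CellTiter-Glo luminescence after a minimum 48 h, 37 C compound exposure with 20 nM CPT in Tdp1-knockout DT40 cells stably expressing hTDP1, seeded 400/well; qHTS titration format.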
HT1080-NT tox: kills 2HG-producing HT-1080-NT fibrosarcoma cells. HT-1080-NT fibrosarcoma viability, CellTiter-Glo ATP luminescence, 48 h. Potency, µM (highest dose often 46.1 µM), usual class: cytotoxic. 360,000 compounds, 1.6% hits. AID 686970;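 also: NT is the 2HG producing partner of a matched IDH1 knockdown line; nearly all actives have a fitted effect of over 55% in size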
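Fibrosarcoma NT cells, 750 per well in 5% FBS RPMI, were exposed to compound for 48 hours. Viability: CellTiter-Glo luminescence.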
TGFb inhibitor: TGF-b pathway inhibition. HepG2 CAGA-GFP TGF-b/SMAD3 reporter, GFP fluorescence, 18 h; TGF-beta stimulated, 500 pg/mL final. Potency, µM (doses to about 46.1 µM), actives largely listed as inhibitors. 410,000 compounds, 1.2% hits. AID 588855; also: nearly all actives have a fitted effect of over 65% in size
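HEPG2 CAGA-GFP, 1000 cells/well; 2 h settle, 37 C; cpd via pin tool; TGF-b 500 pg/mL final; 18 h, 37 C; GFP imaging ex488/em500-530; %Activity normalised to -TGF-b and +DMSO controls; CRC fit, curve class.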
HepG2 tox: counter-screen for TGF-b inhibitors: cytotoxicity in HepG2 cells | HepG2 CAGA-GFP viability, ATP luminescence, 18 h | Potency, µM (doses to about 46.1 µM), most hits filed as cytotoxic | 410,000 compounds, 0.76% hits | AID 588856
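CellTiter-Glo luminescence gave cytotoxicity after 18 hours at 37 degrees C. The cells were HepG2 CAGA-GFP in 1% FBS DMEM, stimulated with 500 pg/mL TGF-beta after compound addition. %Activity was normalised to no-cell wells (complete cell-killing) and DMSO (no toxicity), and curves were fitted and classified.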
HT1080 IDH1KD tx: kills HT-1080 cells with IDH1 knockdown | Potency, µM (titrated, usually from 46.1 µM), usual class: cytotoxic | AID 686971 | HT-1080 IDH1 knockdown viability, ATP luminescence, 48 h | 360,000 compounds, 2% hits
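Using the IDH1-knockdown HT-1080 line run in the same batch and compound series as the NT line, viability after 48 h at 37 °C was determined by CellTiter-Glo luminescence and expressed as % activity.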
TDP1 cell noCPT: qHTS for Inhibitors of human tyrosyl-DNA phosphodiesterase 1 (TDP1): qHTS in cells in absence of CPT | Potency, µM (series often up to 46.2 µM), hits mostly inhibitors | 420,000 compounds, 15% hits | AID 686978, 2013 | DT40 Tdp1-/- hTDP1 cells, no CPT, ATP luminescence, 48 h; also: nearly all actives have a fitted effect of over 55% in size
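Growth of hTDP1-complemented DT40 Tdp1-knockout cells is measured by ATP luminescence after at least 48 hr compound exposure at 37 °C, with DMSO substituting for the 20 nM CPT used in the parallel screen.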
Large screens that a line does not name were inactive. Calls follow the shape of the dose curve; as a rule, active = well fitted curve in the direction sought with a large enough effect; inconclusive = small, poorly fitted or top-dose-only effect, or another doubt; inactive = no such curve, though single readings can be large; an effect the other way counts as inactive or inconclusive.

CC(C)NC(=O)c1cn(C2CCCN(C(=O)c3cc4ccccc4oc3=O)C2)nn1 (centres undefined)	none (no result: HT1080-NT tox, TGFb inhibitor, HepG2 tox, HT1080 IDH1KD tx)
Cc1ccc(NC(=O)c2c(NC(=O)Cc3ccccc3)sc3c2CCC3)cc1	TDP1 cell noCPT inconclusive (no result: HT1080-NT tox, HT1080 IDH1KD tx)
CC(C)N1CCc2c(sc(NC(=O)Cc3ccccc3)c2C(N)=O)C1	none
O=C(C[N+]12CN3CN(CN(C3)C1)C2)c1ccc(I)cc1	DT40 TDP1 CPT inconclusive, TDP1 cell noCPT inconclusive (no result: HT1080-NT tox, HT1080 IDH1KD tx)
Cc1cccn2c(=O)c(/C=C(\C#N)C(N)=O)c(Oc3ccccc3)nc12	DT40 TDP1 CPT inconclusive, TDP1 cell noCPT inconclusive
CC1=C(/C=C/C(=O)O)C(C)(C)CCC1	none
Cc1cc(-c2ccc(C)c(S(=O)(=O)NC(c3cccs3)C(C)C)c2)on1 (centres undefined)	DT40 TDP1 CPT 18.4µM, TGFb inhibitor inconclusive, TDP1 cell noCPT 18.4µM (no result: HT1080-NT tox, HT1080 IDH1KD tx)
COc1cc(O)c2c(c1)OC(c1ccc(O)cc1)CC2=O (centres undefined)	DT40 TDP1 CPT inconclusive, TGFb inhibitor inconclusive, TDP1 cell noCPT 16µM
O=C(CCCCC(=O)NN=Cc1ccc2c(c1)CCC2)NN=Cc1ccc2c(c1)CCC2	DT40 TDP1 CPT inconclusive, TDP1 cell noCPT inconclusive
CN(Cc1ccc2c(c1)CCCN2C)C(=O)[C@H]1O[C@@H](n2cnc3c(N)ncnc32)[C@H](O)[C@@H]1O	TDP1 cell noCPT inconclusive
O=c1cc(O)nc(SCc2ccccc2)n1-c1ccc(Cl)cc1	none
C/C(=N\NC(=S)NC1CCCCC1)c1cccc(C(F)(F)F)c1	DT40 TDP1 CPT 21µM, TDP1 cell noCPT 23µM
Cc1cnc(CNc2cc(-c3ccc(N(C)C)cc3)ncn2)cn1	none (no result: HT1080-NT tox, TGFb inhibitor, HepG2 tox, HT1080 IDH1KD tx)
CCC1CCCCN1CC(=O)N1CCCc2c1c(=O)oc1ccc(OCc3ccccc3)cc21 (centres undefined)	DT40 TDP1 CPT 15µM, TGFb inhibitor inconclusive, TDP1 cell noCPT 10µM (no result: HT1080-NT tox, HT1080 IDH1KD tx)
Cc1nn(Cc2ccccc2)c2c1C(c1ccncc1)C(C#N)=C(N)O2 (centres undefined)	DT40 TDP1 CPT 21µM, TDP1 cell noCPT 23µM
CCN(CC)S(=O)(=O)c1cccc(-c2nnc(SCC(N)=O)n2C)c1	none
O=C(CCn1c(=O)c2cccn2c2cccnc21)N1CCN(c2cccc(C(F)(F)F)c2)CC1	DT40 TDP1 CPT 14.6µM, TGFb inhibitor 11.2µM, TDP1 cell noCPT 9.2µM (no result: HT1080-NT tox, HT1080 IDH1KD tx)
CCN1CCN(c2ccc(S(=O)(=O)N3CCCCC3)cc2NC(=O)CC(NC(C)=O)c2ccccc2)CC1 (centres undefined)	none
COc1ccc(C(=O)Nc2ccccc2N2CCOCC2)cc1S(=O)(=O)N1CCCC1	DT40 TDP1 CPT inconclusive, TDP1 cell noCPT 18µM
COc1ccc(NC(C)=O)cc1NC(=O)CN1CCN(CC(=O)Nc2ccc(Cl)cc2)CC1	none
O=C(Nc1cc(Cl)cc(Cl)c1)c1ccc(F)c(S(=O)(=O)N2CCCCCC2)c1	DT40 TDP1 CPT 5.2µM, TGFb inhibitor inconclusive, TDP1 cell noCPT 10µM (no result: HT1080-NT tox, HT1080 IDH1KD tx)
CCOC(=O)C1=C(CSc2nc(-c3ccccc3)ccc2C#N)OC(N)=C(C#N)C1c1ccc(OC)cc1 (centres undefined)	DT40 TDP1 CPT 8.2µM, TDP1 cell noCPT 9.2µM
COc1cc2c(cc1OC)C(COc1ccc(F)cc1)N(C(=O)Cc1ccc(F)cc1)CC2 (centres undefined)	DT40 TDP1 CPT 25.9µM, TGFb inhibitor inconclusive, TDP1 cell noCPT 16.4µM (no result: HT1080-NT tox, HT1080 IDH1KD tx)
Cc1ccc(NC(=O)c2cc(Cl)ccc2[N+](=O)[O-])cc1C	none
CC1C(=O)N(Cc2cn(CCC3OCCO3)nn2)CCS(=O)(=O)N1Cc1ccc(-c2ccc(Cl)cc2)cc1 (centres undefined)	DT40 TDP1 CPT 3.7µM, HT1080-NT tox inconclusive, TGFb inhibitor inconclusive, HT1080 IDH1KD tx inconclusive, TDP1 cell noCPT 7.3µM
CCN(CC)CCNC(=O)Cn1c(=O)c2cccn2c2ccc(F)cc21	none
Cc1ccc(C(=O)N(CCCN(C)C)c2nc3ccc(Cl)cc3s2)cc1C	DT40 TDP1 CPT inconclusive, HT1080-NT tox 23.1µM, TGFb inhibitor inconclusive, HepG2 tox 22.4µM, HT1080 IDH1KD tx 23.1µM, TDP1 cell noCPT inconclusive

High-throughput results: PubChem, National Center for Advancing Translational Sciences (NCATS)
